Test results taken from PubChem BioAssay AID504843 (Broad Institute, 2011).
Hit rate of the full screen: of about 1,200 compounds, about 360 (30%) were called active. No rule for the calls is given here. Not all results are given here. Measured potencies and affinities stand elsewhere.

assay: antibacterial activity by ATP level – BacTiter-Glo luminescence, cherry-picked samples, counter-screen, dose response (AID 504843); conditions: bacterial growth; series mostly up to 15 µM; activity change, negative = inhibition: at the top concentration;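 also: growth measured after 8 h incubation at 30 °C; 0% = median of sample compound wells and -100% = antibiotic control wells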

Compound	activity change, negative = inhibition
C/C(=N\NC(=O)c1cccc(O)c1)c1cccc(NC(=O)c2ccc(F)cc2)c1	-11.8% (inactive)
CCOC(=O)CNS(=O)(=O)Cc1ccccc1	2.54% (inactive)
CC(=O)NCC(=O)OCC(=O)c1ccc(C)cc1	-4.08% (inactive)
CCCCCn1c(CNC(=O)c2cccs2)nc2ccccc21	0.73% (inactive)
Cc1cccc(NC(=S)NC(C)CCc2ccccc2)c1 (stereo not drawn)	8.6% (inactive)
CCOC(=O)c1c2c3c(c(Cl)ccc3[nH]c1=O)C(=O)c1ccccc1-2	-22.5% (inactive)
CCc1ccccc1NC(=O)CSc1nnc(-c2ccco2)n1N	13.7% (inactive)
Cc1ccc(S(=O)(=O)Nc2ccnc(-c3cccnc3)n2)cc1	-4.2% (inactive)
Clc1ccccc1-c1ccc2ncnc(NCc3cccnc3)c2c1	11.5% (inactive)
Cc1ccc(/C=N/NC(=O)c2ccc(Cn3cc([N+](=O)[O-])cn3)o2)cc1	12.9% (inactive)
CC(C)(C)OC(=O)N[C@@H](Cc1ccccc1)[C@H](O)c1ccco1	11.6% (inactive)
CCCc1cc(=O)oc2cc(OCC(=O)N(C)C)c(Cl)cc12	0.057% (inactive)
COc1ccc(C(CNC(=O)c2cc(SC)ccc2Cl)N(C)C)cc1 (stereo not drawn)	18.1% (inactive)
O=C(NC(=S)NNC(=O)c1ccccc1O)c1ccccc1	-3.27% (inactive)
O=C(c1ccco1)N1CCN(C(=O)c2ccc(CS(=O)c3ccc(F)cc3)o2)CC1 (stereo not drawn)	0.136% (inactive)
CCC(=NCCc1ccc(OC)c(OC)c1)C1=C(O)CC(C)(C)CC1=O	13.4% (inactive)
COCCNC(=O)c1c[nH]c2ccc(S(=O)(=O)N3CCc4ccccc43)cc2c1=O	9.26% (inactive)
COc1cc(OC)cc(C(=O)NC2CC(C)(C)NC(C)(C)C2)c1	13.5% (inactive)
CC(=O)c1cc(CN2CCCCC2)cc(OC(C)C)c1	-0.098% (inactive)
CCc1cc2c(=O)n(C(C)C(=O)OC3CCCCC3)cnc2s1 (stereo not drawn)	0.744% (inactive)
O=C(Nc1cc(N2CCOCC2)ncn1)c1ccccc1	-16.3% (inactive)
COc1ccccc1N1C(=NC(=O)CCc2ccccc2)SC2CS(=O)(=O)CC21 (stereo not drawn)	3.8% (inactive)

Compound	activity change, negative = inhibition
CCCn1c2c(c(=N)c3c1CCC3)CCCC2	-11.5% (inactive)
CC(=O)c1ccc(NC(=O)C2CCCN2S(=O)(=O)c2cccc3cccnc23)cc1 (stereo not drawn)	-10% (inactive)
CC(C)(C#N)NC(=O)C1CCCN1S(=O)(=O)c1ccc2ccccc2c1 (stereo not drawn)	-6.47% (inactive)
Cc1ccc(S(=O)(=O)NC(C)(C)CSc2nnc(Nc3ccccc3)s2)cc1	-0.402% (inactive)
Cc1ccc(NC(=O)CN2CCN(c3ccccn3)CC2)c(Cl)c1	-4.89% (inactive)
O=C(CN1CCCCC1)Nc1cc(Cl)ccc1Cl	1.36% (inactive)
CCC1Nc2ncnc(N3CCOCC3)c2N(Cc2ccc(Cl)cc2)C1=O (stereo not drawn)	7.38% (inactive)
O=C(Nc1cccnc1Cl)c1noc2c1CCc1ccccc1-2	-16.5% (inactive)
CC1=C(C#N)C(c2cn(-c3ccccc3)nc2-c2cccs2)C(C#N)=C(C)N1	-12.6% (inactive)
CC(=O)Nc1cccc(-c2csc(Nc3cc(C)ccn3)n2)c1	0.359% (inactive)
O=C(O)c1ccc(NC2=C(N3CCOCC3)C(=O)c3ccccc3C2=O)cc1	8.16% (inactive)
Cc1cccc(OCC(O)Cn2c(=N)n(CCN3CCOCC3)c3ccccc32)c1 (stereo not drawn)	-6.21% (inactive)
COC(=O)COc1cccc(NC(=O)c2cccc(C)c2)c1	-12.3% (inactive)
CCCNC(=O)c1cc(C)no1	-13.7% (inactive)
COc1ccc(/C(C)=N/NC(=O)CNC(=O)c2ccncc2)c(OC)c1	14.3% (inactive)
CCCCc1ccc(N=N/C(C(=O)Nc2ccc(NC(C)=O)cc2OC)=C(/C)O)cc1	4.01% (inactive)
Cc1ccc(C)c(S(=O)(=O)Nc2cc(SCC(=O)O)c(O)c3ccccc23)c1	-2.04% (inactive)
CC1(C)c2ccccc2N2CC(=O)NC21/C=C/c1ccco1 (stereo not drawn)	-2.83% (inactive)
C=CCn1cccc(C(=O)Nc2ccc(OC)cc2)c1=O	-12.5% (inactive)
C=CCNC(=S)Nc1cccc2[nH]ncc12	-0.478% (inactive)
COc1cccc(CN2CCN(C(=O)c3ccco3)CC2)c1	18.3% (inactive)
O=[N+]([O-])c1cccc(N(CC(O)CN2CCCCC2)S(=O)(=O)c2ccccc2)c1 (stereo not drawn)	-3.49% (inactive)

Compound	activity change, negative = inhibition
CCC(CO)NC(=O)c1cccc(S(=O)(=O)N2c3ccccc3CC2C)c1 (stereo not drawn)	9.79% (inactive)
COc1ccc(S(=O)(=O)Nc2nc3c(s2)CCCC3)cc1	12.9% (inactive)
O=C(COC(=O)c1cccc(S(=O)(=O)N2CCc3ccccc32)c1)Nc1ncc(C(F)(F)F)cc1Cl	2.36% (inactive)
Nc1ccc(S(=O)(=O)N2CCCc3ccccc32)cc1	-21.1% (inactive)
C[C@H]1NC(=O)[C@@]2(C)[C@@H](c3ccccc3)[C@H]3COc4ccccc4[C@H]3N2C1=O	-2.87% (inactive)
CCNc1nc(SCCOc2ccc(C)cc2)nc(N(C)C)n1	-1.81% (inactive)
CCC1SC(C)C/C(=N/NC(N)=O)C1C (stereo not drawn)	17.8% (inactive)
CN(C)c1cccc(C(=O)N/N=C/c2ccccc2F)c1	-8.46% (inactive)
CCOC(=O)c1ccc(NC(=O)c2cn(CCC#N)nc2-c2ccc3c(c2)OCCO3)cc1	15.1% (inactive)
O=C(NCc1cccnc1)c1cccc(-c2cc3ccccc3oc2=O)c1	13.5% (inactive)
Cc1cnc(C(=O)OCC(=O)Nc2sc3c(c2C#N)CCC3)cn1	5.17% (inactive)
CC1CCN(C(=O)c2ccc(S(=O)(=O)N3CCCC3)cc2)CC1	-11.1% (inactive)
CC(=O)Oc1ccc(C(=O)Nc2ccccc2C(=O)N2CCCCC2)cc1	-5.23% (inactive)
CCOC(=O)C1CCN(C(=O)Nc2ccc(C)c(Cl)c2)CC1	2.75% (inactive)
Cc1ccccc1C(=O)N1CCN(c2ccc(NC(=S)NC(=O)c3cccs3)cc2)CC1	-13.8% (inactive)
CCc1ccc2c(COC(=O)C3CC(=O)N(CCc4ccccc4)C3)cc(=O)oc2c1 (stereo not drawn)	-8.14% (inactive)
CCn1c(SCC(=O)c2ccccc2)nnc1-c1cccnc1	4.29% (inactive)
CN(C)c1nc(NCc2ccccc2)nc(SCC(N)=O)n1	0.62% (inactive)
CCOC(=O)C(C(=O)Nc1ccc(C)cc1)C1CCCCC1 (stereo not drawn)	2.6% (inactive)
COc1ccc(NC(=O)COCC(=O)Nc2ccc(C)cc2)cc1	2.25% (inactive)
CC(C)(C)CC(=O)Nc1cccc(-c2cn3cccnc3n2)c1	-11.7% (inactive)
CCCCOc1ccc(NC(=O)c2cc(F)c(F)cc2Cl)cc1	-13.8% (inactive)

Compound	activity change, negative = inhibition
Cc1ccc(OCCNS(=O)(=O)c2ccc(N3CCCC3=O)cc2)cc1C	-1.98% (inactive)
CCc1ccc(NC(=O)Nc2cc(C(=O)NCC3CCCO3)ccc2N2CC3CC(C2)c2cccc(=O)n2C3)cc1 (stereo not drawn)	-0.12% (inactive)
COc1ccccc1OCCNC(=O)C1CCN(C(C)=O)CC1	8.06% (inactive)
CC(C)(C)OC(=O)NCCCCCNC(=O)c1[nH]cnc1C(=O)NC1CCN(C(=O)OC(C)(C)C)CC1	-4.62% (inactive)
Cc1cc(C)cc(-n2c(C)cc(/C=C3\C(=N)N4N=C(CC(C)C)SC4=NC3=O)c2C)c1	0.158% (inactive)
O=C(NNc1ccnc2cc(Cl)ccc12)C1CCCCC1	-7.77% (inactive)
COc1ccc(CCNC(=O)/C=C/c2ccco2)cc1OC	0.154% (inactive)
Cc1ccc(CN(C(=O)c2sc3ccccc3c2Cl)C2CCS(=O)(=O)C2)cc1 (stereo not drawn)	9.82% (inactive)
O=C(O)[C@H](CO)Nc1ncnc2sc3c(c12)CCC3	11.8% (inactive)
O=C(CCNS(=O)(=O)c1ccccc1C(F)(F)F)N1CCN(c2ccccc2O)CC1	9.42% (inactive)
CCN(CC)C(=O)CSc1nc2ccccc2o1	16.9% (inactive)
CCCCN(CC)CCNC(=S)Nc1ccc2nc(N3CCN(C)CC3)cc(C)c2c1	1.76% (inactive)
O=C(Nc1ccc(C2=NCCN2)cc1)c1ccc(C(=O)Nc2ccc(C3=NCCN3)cc2)c([N+](=O)[O-])c1	6.04% (inactive)
CC(=O)Nc1ccc(Nc2nc(C)c([N+](=O)[O-])c(N(C)c3ccccc3)n2)cc1	15.8% (inactive)
CC1CN(C(=O)c2cc3cc([N+](=O)[O-])ccc3oc2=O)CC(C)O1 (stereo not drawn)	3.61% (inactive)
O=C(CSC1=NCCS1)c1ccc(Cl)cc1	9.01% (inactive)
Cc1[nH]c2ccccc2c1Cc1nnc(SCC(N)=O)o1	1.89% (inactive)
COc1ccc(-c2cc(C)no2)cc1S(=O)(=O)NCCCN1CCCCCC1	-7.18% (inactive)
CCNc1c(NS(=O)(=O)c2ccc(OC)cc2)c(=O)oc2ccccc12	-17.3% (inactive)
COc1ccccc1N1CCN(c2nc(-c3ccccc3)cc(C(F)(F)F)n2)CC1	-0.607% (inactive)
CCNc1nc(NCC)nc(OCCOC(C)=O)n1	-9.52% (inactive)
Nc1cc(N)nc(SCc2ccc(Cl)cc2)n1	4.2% (inactive)

Compound	activity change, negative = inhibition
Cc1cccc(NC(=O)c2cc(S(=O)(=O)N3CCC4(CC3)OCCO4)ccc2F)c1	-2.34% (inactive)
O=C(Nc1ccccc1F)c1ccc([N+](=O)[O-])s1	17.9% (inactive)
c1ccc2c(N3CCOCC3)nc(-c3ccncc3)nc2c1	-1.69% (inactive)
CCNC(=O)NC(=O)C(C)OC(=O)C1CCN(S(=O)(=O)c2ccccc2F)CC1 (stereo not drawn)	18.5% (inactive)
Cc1cc(C)c(S(=O)(=O)N2CCN(C(=O)CN3C(=O)NC4(CCCC4)C3=O)CC2)c(C)c1	6.89% (inactive)
Cc1ccc(C)c(SCC(=O)Nc2cccc(S(=O)(=O)NC3=NCCCCC3)c2)c1	8.62% (inactive)
Cc1ccc(CCNC(=O)CCS(=O)(=O)c2cc3c(cc2C)NC(=O)CO3)cc1	7.13% (inactive)
CN(Cc1ccccc1)c1ncnc2sccc12	5.73% (inactive)
CC(C)(C)CC(=O)Nc1ccc(Nc2ccccc2)cc1	-10.5% (inactive)
Cc1cccc(NC(=O)[C@H](Cc2ccccc2)NC(=O)OCc2ccccc2)c1	-12.2% (inactive)
CSc1ncccc1C(=O)OCC(=O)N(C)c1c(N)n(Cc2ccccc2)c(=O)[nH]c1=O	-15.7% (inactive)
CC(C)CN(C(=O)COC(=O)c1ccccc1NCc1ccco1)c1c(N)n(Cc2ccccc2)c(=O)[nH]c1=O	14.3% (inactive)
COC(=O)C[C@H]1c2cc(F)cc(F)c2S(=O)(=O)N1C1CCN(Cc2ccccc2)CC1	8.72% (inactive)
O=C(Cn1c(=O)oc2cc(S(=O)(=O)N3CCc4ccccc43)ccc21)N1CCCCC1	-6.67% (inactive)
CCCCN(CC)CCNS(=O)(=O)c1ccc2c(c1)oc(=O)n2C	2.71% (inactive)
CCOc1cc(/C=N/NC(=O)C(=O)NCc2cccnc2)ccc1O	-2.33% (inactive)
Cc1cccc(NC(=O)CNC(=O)CN2C(=O)NC3(CCc4ccccc43)C2=O)c1C (stereo not drawn)	-4.94% (inactive)
COc1ccccc1C(=O)Nc1ccc2c(c1)CN(Cc1cnc(C)s1)CC2	11% (inactive)
Cc1ccc(C)c(NC(=O)CN(C)C(=O)c2cccc(S(=O)(=O)N(C)C)c2)c1	-5.14% (inactive)
Cc1ccccc1NC(=S)N1CCN(Cc2ccc3c(c2)OCO3)CC1	0.01% (inactive)
